Assay [1] has as its target T1, Aspartate--tRNA(Asp/Asn) ligase (Mycobacterium tuberculosis (strain ATCC 25618 / H37Rv)) (UniProt P9WFW3). Note: in the data most compounds retested in dose-response had high values.
T1 sequence (whole entry): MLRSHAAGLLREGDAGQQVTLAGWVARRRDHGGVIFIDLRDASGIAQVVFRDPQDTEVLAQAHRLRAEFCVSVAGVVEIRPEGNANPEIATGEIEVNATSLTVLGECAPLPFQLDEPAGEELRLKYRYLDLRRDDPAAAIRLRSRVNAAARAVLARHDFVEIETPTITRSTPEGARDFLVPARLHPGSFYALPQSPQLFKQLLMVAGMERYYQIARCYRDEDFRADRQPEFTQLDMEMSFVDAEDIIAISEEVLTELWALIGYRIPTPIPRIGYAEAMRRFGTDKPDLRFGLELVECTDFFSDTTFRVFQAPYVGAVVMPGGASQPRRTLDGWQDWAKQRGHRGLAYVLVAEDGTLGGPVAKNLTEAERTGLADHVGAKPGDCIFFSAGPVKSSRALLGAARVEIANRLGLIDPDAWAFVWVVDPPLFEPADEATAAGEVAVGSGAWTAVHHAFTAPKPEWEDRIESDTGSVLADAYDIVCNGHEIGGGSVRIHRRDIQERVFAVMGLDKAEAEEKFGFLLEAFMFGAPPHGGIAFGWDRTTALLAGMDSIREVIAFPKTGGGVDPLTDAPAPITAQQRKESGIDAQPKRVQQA
As to the kind of experiment: Assay for Asp RNA synthetase-1 from Mycobacterium tuberculosis. The class given is functional. The arrangement: scale not given: direction of the effect not stated beside the values. The note with it: 30 µM.

The target of assay [2] is Shiga toxin 2 (Escherichia coli O157:H7) (UniProt P09385+P09386). As to the kind of experiment: E. coli 0.157:H7 Shiga Toxin SOP - stx2 screening assay. It counts as functional. Also noted: scale not given: direction of the effect not stated beside the values. The note with it: 30 µM.

As to `CCS(=O)(=O)CCNC(=O)c1ccc(-c2ccc(C)cc2)cc1F`, the results for the Percent Effect in assay [1] and in assay [2] were 7.76% and -42.5%, respectively.
The like results for `COc1c(C)cnc(CN2CCCCC2Cn2nc(C)nc2C)c1C` (configuration not stated) were, in that order, -2.54% and -21.3%.
The corresponding values for `CC(C)C1CN(C(=O)c2ccc(C(N)=O)cc2)CCS1` (configuration not stated) are 9.66% and -45.2%.
The like results for `CCc1ncnc2c1CCN(C(=O)Cc1ccccn1)CC2` were, in that order, -1.97% and -18.4%.
Take `Cn1cc(C[C@H]2[C@@H](O)CCN2C(=O)C2CC=CC2)cn1`: the Percent Effect is 7.16% in assay [1] and -21.6% in assay [2].
The like results for `O=C(Cc1ccsc1)NCC1OCCc2cn(CC3CC3)nc21` (configuration not stated) were, in that order, 1.47% and -11.5%.
The corresponding values for `O=C(c1ccccc1N1CCOCC1)N1CCCC(n2cccn2)C1` (configuration not stated) are 0.062% and 19.5%.
The like results for `O=C(NC[C@@H]1CCCN1)c1cc(COc2cccc(C(F)(F)F)c2)[nH]n1` were, in that order, 1.98% and -15.7%.
On to `O=C(NCc1cc[nH]n1)N(CCCO)C1CCc2ccccc21` (configuration not stated), for which the Percent Effect was 1.93% in assay [1] and 0.536% in assay [2].
With `CN1C(=O)C(C)(C)COc2cc(NS(=O)(=O)Cc3ccccc3)ccc21`, the Percent Effect in assay [1] is -4.77%; in assay [2], 14.9%.
The corresponding values for `O=C(Cn1nc(-c2ccc(F)cc2)oc1=O)NCc1ccc(F)cc1` are -2.48% and 32.8%.
The like results for `CN(Cc1ncc(-c2ccccc2)o1)CC1CCCN1c1cccnn1` (configuration not stated) were, in that order, 0.259% and 5.15%.
The like results for `Cc1ccccc1Oc1ncccc1CNS(C)(=O)=O` were, in that order, -3.12% and -11.9%.
On to `Cc1cnn(CC2CCCCN2Cc2noc(C3CC3)n2)c1` (configuration not stated), for which the Percent Effect in assay [1] is -2.57%; in assay [2], 26.8%.
The corresponding values for `CN1CCCC[C@@H]2[C@H]1[C@@H](c1ccccc1)CCN2C(=O)c1cnccn1` are 0.342% and -18.3%.
Consider `CC(C)c1ccc(OCn2ccc(C(=O)N3CCCC3)n2)cc1`, for which the Percent Effect in assay [1] is 5.38%; in assay [2], -13.8%.
With `Cn1ccnc1CN1CCCN(C(=O)c2ccc(Cl)o2)CC1`, the Percent Effect in assay [1] was -4.19%; in assay [2] it was 17.7%.
The corresponding values for `Cc1noc2ncc(C(=O)NCC3CCOC3)cc12` (configuration not stated) are -2.88% and 16.2%.
Consider `O=C(COc1cccc2c1CCC2=O)NCc1ccccc1F`, for which the Percent Effect in assay [1] is 10.4%; in assay [2], -7.67%.
The like results for `O=C(Cn1nc(-c2ccc(F)cc2)oc1=O)Nc1ccccc1` were, in that order, -1.5% and -19.2%.
The corresponding values for `CC(=O)NCCNC(=O)c1sc(-c2ccc(Cl)s2)nc1C` are 7.28% and 8.5%.
The like results for `Cc1cc(NC(=O)C(C)N2CCCN(c3nccs3)CC2)on1` (configuration not stated) were, in that order, -2.75% and 4.75%.
Regarding `COCCN(C)CCN1CC2(CCN(C(=O)C3CCOC3)CC2)OC1=O` (configuration not stated), the Percent Effect in assay [1] is -1.75%; in assay [2], -24.2%.
The corresponding values for `Cc1cc2n(n1)CC(CNCc1cnn(-c3ccccc3)c1)CN2` (configuration not stated) are -1.15% and 7.05%.
As for `Cc1nn(C)c(C)c1C1COCCN1C(=O)Cc1cccc(F)c1` (configuration not stated), the Percent Effect in assay [1] is 1.67%; in assay [2], -31%.
The like results for `CNC(=O)CS(=O)(=O)Cc1coc(-c2ccc(OC)cc2)n1` were, in that order, -0.993% and -5.58%.
`CCc1nnc2n1CCN(C(=O)c1cnc3ccccc3n1)C2`: the Percent Effect was -4.57% in assay [1] and 0.361% in assay [2].
The like results for `CCOc1cc(C)nc(N2CCN(C(=O)CC)CC2)n1` were, in that order, 0.408% and 12.8%.
The corresponding values for `O=C(c1ccsc1)N1CC(C(=O)N2CCOCC2)C2(CCOCC2)C1` (configuration not stated) are -3.83% and -2.66%.
The corresponding values for `O=C(Nc1ccccc1)N1CCn2nnc(COc3cccnc3)c2C1` are 9.35% and -2.97%.
With `Cc1nc(C)n(CC2CN(Cc3cccc(C(N)=O)c3)CCO2)n1` (configuration not stated), the Percent Effect in assay [1] was 4.41%; in assay [2], -4.3%.
The corresponding values for `CC(C)(C)NC(=O)CNC(=O)CCc1ccccc1Br` are 0.279% and -3.39%.
The like results for `CS(=O)(=O)c1cccc(C(N)c2ccc(F)c(F)c2)c1` (configuration not stated) were, in that order, -1.19% and -2.5%.
In the case of `CCO[C@H]1CO[C@@]2(CCCN(S(=O)(=O)c3ccccc3)C2)C1`, the Percent Effect is 4.62% in assay [1] and -21.7% in assay [2].
Turning to `CC(=O)N1CCOCC2(CCN(Cc3ccc(C)s3)CC2)C1`, the results for the Percent Effect in assay [1] and in assay [2] were 0.408% and -23.3%, respectively.
Turning to `N#Cc1cccc(CN2CC[C@@H]3[C@@H]2CC(=O)N3Cc2cccnc2)c1`, the figures for the Percent Effect in assay [1] and in assay [2] were 4.04% and -0.447%, respectively.
The like results for `CN1CCCC1c1cccc(Cc2ccccc2F)n1` (configuration not stated) were, in that order, -0.581% and 1.7%.
Take `Cc1occc1C(=O)N1CCC2(CCN(Cc3nccs3)C2)CC1`: the results for the Percent Effect in assay [1] and in assay [2] were 0.208% and -15.8%, respectively.
The like results for `Cc1ccccc1-c1cncc(C2CCN(C(=O)CN(C)C)CC2)n1` were, in that order, 6.8% and -18.5%.
On to `Cc1nnc2n1CCN(Cc1ncc(-c3ccc(Cl)cc3)o1)C2`, for which the Percent Effect in assay [1] was -2.3%; in assay [2] it was 25.1%.
The like results for `CCOc1ccc(CC(=O)N2CCN(c3nccn3C)CC2)cc1` were, in that order, 5.09% and -64.2%.
The like results for `O=C(NCC1CC1)Nc1cnc2cc(Cl)ccc2c1O` were, in that order, -0.223% and -0.695%.
The like results for `O=C(c1cscn1)N1CCC[C@]2(C[C@H](OCC3CC3)CO2)C1` were, in that order, 3.34% and -17.4%.
As to `Cc1cccc(C(=O)N2CCC(Cc3cnc4[nH]ccc4c3)CC2)n1`, the Percent Effect in assay [1] worked out at 4.87%; in assay [2], 5.08%.
The like results for `Cc1ccc2c(n1)N(CCN(C)C)CCN(C(=O)c1ccc[nH]1)C2` were, in that order, 8.78% and -14.6%.
The like results for `O=C(c1ccoc1)N1CC[C@@H]2[C@H]1CCC(=O)N2c1ccccc1` were, in that order, 1.49% and 1.4%.

The values above are taken from ChEMBL document CHEMBL3988442, “University of Dundee, Small-Polar-MMV Screening Library” (2021).
